The text below walks through data of PubChem BioAssay (NCI).

A short description of assay [1]: NCI Yeast Anticancer Drug Screen. Data for the rad50 strain (AID 155).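 Further: 0% = growth of vehicle-only cultures of the same strain.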 Particulars: S. cerevisiae rad50 strain growth inhibition, stronger effect = higher value. The method in brief:
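A DNA repair-deficient yeast mutant serves as the test organism; compound-induced growth inhibition is calculated against vehicle-treated cells.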

A short description of assay [2]: NCI Yeast Anticancer Drug Screen. Data for the mec2-1 strain (AID 157). Particulars: S. cerevisiae mec2-1 strain, stronger effect = higher value. The method in brief: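 Using mec2-1 yeast: add compound, measure growth, express inhibition versus vehicle-treated cultures.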
The nature of assay [3]: NCI Yeast Anticancer Drug Screen. Data for the sgs1 mgt1 strain (AID 161).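 Further: 0% = growth of cultures given vehicle only.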 Particulars: S. cerevisiae sgs1 mgt1 strain, stronger effect = higher value. Put shortly: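 Compounds are added to genetically altered yeast, and growth is compared with cultures given vehicle alone to give percent inhibition.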
Assay [4] in a line: NCI Yeast Anticancer Drug Screen. Data for the cln2 rad14 strain (AID 165).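 Further: 0% = growth equal to vehicle treated cultures.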 Particulars: S. cerevisiae cln2 rad14 strain, stronger effect = higher value. The method in brief:
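Yeast strain cln2 rad14, bearing defects in cell cycle control and DNA repair, serves as the test system; values reflect growth inhibition compared with vehicle.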

Assay [5] can be described thus: NCI Yeast Anticancer Drug Screen. Data for the bub3 strain (AID 167). The conditions noted are these: S. cerevisiae bub3 mutant strain, stronger effect = higher value. Put shortly: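 Inhibition values come from growth of compound-treated mutant yeast normalised to vehicle-treated controls.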
Assay [6] is described as follows: NCI Yeast Anticancer Drug Screen. Data for the mlh1 rad18 strain (AID 175). Particulars: S. cerevisiae mlh1 rad18 strain growth inhibition, stronger effect = higher value. The method in brief:
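Steps: expose repair-defective yeast to compound; measure growth; express inhibition against vehicle-treated controls.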

Where [7] appears, read: at 5.0 µM (retest, dose inferred, filed as 0.5).
[8] abbreviates: at 50.0 µM (retest, dose inferred, filed as 5.0).

This is part of a sample that, as a whole, favours compounds with a hit. Of some 79,000 tested, about 15% had one in any assay. Values without a mark were called inactive. The source made the active and inactive calls. No stated cut-off is given here; in the data, active means growth inhibition above about 70%; inactive means the rest.

Regarding `CCCCCN=Cc1c(O)c(O)c(C(C)C)c2cc(C)c(-c3c(C)cc4c(C(C)C)c(O)c(O)c(C=NCCCCC)c4c3O)c(O)c12`, the growth inhibition was 2% in assay [1] (setting [7]); 43% in assay [1] (setting [8]); 14.8% in assay [1] (at 50.0 µM); -44% in assay [2] (setting [7]); 17% in assay [2] (setting [8]); 62.9% in assay [2] (at 50.0 µM). Moreover, the growth inhibition in assay [3] (setting [7]) was 2%; in assay [3] (setting [8]), 50%; in assay [3] (at 50.0 µM), 71.8% (active); in assay [4] (setting [7]), 1%; in assay [4] (setting [8]), 11%; in assay [4] (at 50.0 µM) it was 20.4%. Also, the growth inhibition in assay [5] (setting [7]) is -2%; in assay [5] (setting [8]), 40%; in assay [5] (at 50.0 µM), 30%; in assay [6] (setting [7]), 1%; in assay [6] (setting [8]) it was 25%; in assay [6] (at 50.0 µM) it was 68.5%.

As to `CN(C(=O)C(Cl)Cl)c1ccc(-c2csc(-c3ccccc3)n2)cc1`, the growth inhibition in assay [1] (setting [7]) was 5%; in assay [1] (setting [8]), 12%; in assay [1] (at 50.0 µM), 12.9%; in assay [2] (setting [7]), 10%; in assay [2] (setting [8]), -1%; in assay [2] (at 50.0 µM), 33.9%. Moreover, the growth inhibition is 6% in assay [3] (setting [7]); 20% in assay [3] (setting [8]); -7.4% in assay [3] (at 50.0 µM); -2% in assay [4] (setting [7]); -3% in assay [4] (setting [8]); 95.8% (active) in assay [4] (at 50.0 µM). Also, the growth inhibition in assay [5] (setting [7]) was 2%; in assay [5] (setting [8]), 22%; in assay [5] (at 50.0 µM) it was 97% (active); in assay [6] (setting [7]), 4%; in assay [6] (setting [8]), 7%; in assay [6] (at 50.0 µM) it was 22.4%.

`O=C(CCCN1CCN2Cc3[nH]c4ccccc4c3CC2C1)c1ccc(F)cc1` (configuration not stated): the growth inhibition in assay [1] (setting [7]) was 5%; in assay [1] (setting [8]) it was 58%; in assay [1] (at 50.0 µM), 98.8% (active); in assay [2] (setting [7]), 7%; in assay [2] (setting [8]), 73% (active); in assay [2] (at 50.0 µM), 98.7% (active). For the same compound, the growth inhibition is 20% in assay [3] (setting [7]); 92% (active) in assay [3] (setting [8]); 66.8% in assay [3] (at 50.0 µM); 2% in assay [4] (setting [7]); 59% in assay [4] (setting [8]); 95.6% (active) in assay [4] (at 50.0 µM). Besides, the growth inhibition in assay [5] (setting [7]) was 4%; in assay [5] (setting [8]), 60%; in assay [5] (at 50.0 µM), 92.1% (active); in assay [6] (setting [7]) it was 37%; in assay [6] (setting [8]), 88% (active); in assay [6] (at 50.0 µM), 99.3% (active).

On to `CCOC(=O)OC(=S)N(C1CCCCC1)C1CCCCC1`, for which the growth inhibition is 4% in assay [1] (setting [7]); 58% in assay [1] (setting [8]); 50.5% in assay [1] (at 50.0 µM); 0% in assay [2] (setting [7]); 90% (active) in assay [2] (setting [8]); 16.6% in assay [2] (at 50.0 µM). Further, the growth inhibition is 5% in assay [3] (setting [7]); 76% (active) in assay [3] (setting [8]); 50.8% in assay [3] (at 50.0 µM); 5% in assay [4] (setting [7]); 58% in assay [4] (setting [8]); 41.4% in assay [4] (at 50.0 µM). For the same compound, the growth inhibition in assay [5] (setting [7]) is -1%; in assay [5] (setting [8]) it was 77% (active); in assay [5] (at 50.0 µM) it was 61.9%; in assay [6] (setting [7]), 1%; in assay [6] (setting [8]) it was 85% (active); in assay [6] (at 50.0 µM), 60.8%.

Consider `Nc1cc(Cl)c2c(c1)Cc1ccccc1-2`, for which the growth inhibition in assay [1] (setting [7]) is 3%; in assay [1] (setting [8]), 96% (active); in assay [1] (at 50.0 µM), 76.8% (active); in assay [2] (setting [7]), 2%; in assay [2] (setting [8]) it was 95% (active); in assay [2] (at 50.0 µM) it was 9.45%. The growth inhibition in assay [3] (setting [7]) was 7%; in assay [3] (setting [8]), 96% (active); in assay [3] (at 50.0 µM) it was 84.8% (active); in assay [4] (setting [7]), -7%; in assay [4] (setting [8]) it was 94% (active); in assay [4] (at 50.0 µM) it was -22.4%. In addition, the growth inhibition in assay [5] (setting [7]) was -6%; in assay [5] (setting [8]), 94% (active); in assay [5] (at 50.0 µM), 70.8% (active); in assay [6] (setting [7]), 0%; in assay [6] (setting [8]), 94% (active); in assay [6] (at 50.0 µM) it was 86.8% (active).

In the case of `CN(C)CCC(=O)c1ccc2c(ccc3ccccc32)c1`, the growth inhibition in assay [1] (setting [7]) was 5%; in assay [1] (setting [8]), 36%; in assay [1] (at 50.0 µM), 69.7%; in assay [2] (setting [7]), 10%; in assay [2] (setting [8]), 83% (active); in assay [2] (at 50.0 µM) it was 66.8%. The growth inhibition in assay [3] (setting [7]) is 8%; in assay [3] (setting [8]), 92% (active); in assay [3] (at 50.0 µM) it was 90.5% (active); in assay [4] (setting [7]), -3%; in assay [4] (setting [8]) it was 51%; in assay [4] (at 50.0 µM) it was -7.8%. In addition, the growth inhibition in assay [5] (setting [7]) was 6%; in assay [5] (setting [8]), 94% (active); in assay [5] (at 50.0 µM), 84.7% (active); in assay [6] (setting [7]), 0%; in assay [6] (setting [8]), 90% (active); in assay [6] (at 50.0 µM) it was 77.2% (active).

As to `O=C(c1ccccc1)C1Cc2ccccc2C1=O` (configuration not stated), the growth inhibition in assay [1] (setting [7]) is 2%; in assay [1] (setting [8]) it was 39%; in assay [1] (at 50.0 µM), 78.5% (active); in assay [2] (setting [7]) it was -16%; in assay [2] (setting [8]), 2%; in assay [2] (at 50.0 µM), 50.1%. Besides, the growth inhibition in assay [3] (setting [7]) is 0%; in assay [3] (setting [8]) it was 5%; in assay [3] (at 50.0 µM), 86.5% (active); in assay [4] (setting [7]) it was 3%; in assay [4] (setting [8]) it was 1%; in assay [4] (at 50.0 µM), 19.8%. In addition, the growth inhibition in assay [5] (setting [7]) is 35%; in assay [5] (setting [8]) it was 13%; in assay [5] (at 50.0 µM) it was 4.4%; in assay [6] (setting [7]), 2%; in assay [6] (setting [8]), 11%; in assay [6] (at 50.0 µM), 84.2% (active).

Consider `Cc1cccc(/C=N/NC(=S)Nc2ccc(Cl)cc2)n1`, for which the growth inhibition in assay [1] (setting [7]) was 6%; in assay [1] (setting [8]), 98% (active); in assay [1] (at 50.0 µM), 70% (active); in assay [2] (setting [7]), 0%; in assay [2] (setting [8]) it was 97% (active); in assay [2] (at 50.0 µM), 81.8% (active). In addition, the growth inhibition was -5% in assay [3] (setting [7]); 98% (active) in assay [3] (setting [8]); 87% (active) in assay [3] (at 50.0 µM); -25% in assay [4] (setting [7]); 96% (active) in assay [4] (setting [8]); 86.5% (active) in assay [4] (at 50.0 µM). The growth inhibition in assay [5] (setting [7]) is -12%; in assay [5] (setting [8]), 98% (active); in assay [5] (at 50.0 µM), 87.2% (active); in assay [6] (setting [7]), 35%; in assay [6] (setting [8]), 98% (active); in assay [6] (at 50.0 µM), 88.8% (active).

`COc1ccc(-c2noc(=O)c3ccccc23)cc1`: the growth inhibition in assay [1] (setting [7]) was 11%; in assay [1] (setting [8]) it was 6%; in assay [1] (at 50.0 µM) it was -5.8%; in assay [2] (setting [7]), 5%; in assay [2] (setting [8]) it was 4%; in assay [2] (at 50.0 µM) it was -1.1%. The growth inhibition in assay [3] (setting [7]) was 6%; in assay [3] (setting [8]), 4%; in assay [3] (at 50.0 µM), 3.4%; in assay [4] (setting [7]), 4%; in assay [4] (setting [8]) it was 3%; in assay [4] (at 50.0 µM), 64.2%. Further, the growth inhibition in assay [5] (setting [7]) was -3%; in assay [5] (setting [8]), -2%; in assay [5] (at 50.0 µM), 9.65%; in assay [6] (setting [7]), -1%; in assay [6] (setting [8]), 1%; in assay [6] (at 50.0 µM), 1.35%.
